The entries come from a sample that favours the strongest signals as a whole.
Key:
Assay in all cases: glycan array binding signal (z-score within array); higher = stronger binding
Conditions in all cases: glycan notation: IUPAC condensed, linker removed
[1] = molecular target: Fuc(a1-2)Gal(b1-3)GalNAc(a1-3)[Fuc(a1-2)]Gal(b1-4)Glc
In short: (§1)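 The binding signal is a Z-score computed within each array and averaged over linkers. Arrays of the same protein sequence at different concentrations or buffers were also averaged together. Data originate from 3228 arrays in the Consortium for Functional Glycomics database, kept only where the protein sequence was available.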

[2] = molecular target: Fuc(a1-2)Gal(b1-3)GalNAc(a1-3)[Fuc(a1-2)]Gal(b1-4)GlcNAc
In short: as §1

[3] = molecular target: Fuc(a1-2)Gal(b1-3)GalNAc(b1-4)[Neu5Ac(a2-3)]Gal(b1-4)Glc
In short: as §1

[4] = molecular target: Fuc(a1-2)Gal(b1-3)GlcNAc(b1-3)[Fuc(a1-2)Gal(b1-3)GlcNAc(b1-6)]GalNAc
In short: as §1

[5] = molecular target: Fuc(a1-2)Gal(b1-4)GlcNAc(b1-2)[Fuc(a1-2)Gal(b1-4)GlcNAc(b1-4)]Man(a1-3)[Fuc(a1-2)Gal(b1-4)GlcNAc(b1-2)Man(a1-6)]Man(b1-4)GlcNAc(b1-4)GlcNAc
In short: as §1

[6] = molecular target: Fuc(a1-2)Gal(b1-4)GlcNAc(b1-3)Gal(b1-4)GlcNAc(b1-2)Man(a1-3)[Fuc(a1-2)Gal(b1-4)GlcNAc(b1-3)Gal(b1-4)GlcNAc(b1-2)Man(a1-6)]Man(b1-4)GlcNAc(b1-4)GlcNAc
In short: as §1

[7] = molecular target: Fuc(a1-2)Gal(b1-4)GlcNAc6S
In short: as §1

[8] = molecular target: Fuc(a1-2)Gal(b1-4)[Fuc(a1-3)]GlcNAc(b1-2)[Fuc(a1-2)Gal(b1-4)[Fuc(a1-3)]GlcNAc(b1-4)]Man(a1-3)[Fuc(a1-2)Gal(b1-4)[Fuc(a1-3)]GlcNAc(b1-2)Man(a1-6)]Man(b1-4)GlcNAc(b1-4)GlcNAc
In short: as §1

[9] = molecular target: Fuc(a1-2)[Gal(a1-3)]Gal(b1-3)GalNAc
In short: as §1

[10] = molecular target: Fuc(a1-2)[Gal(a1-3)]Gal(b1-4)[Fuc(a1-3)]GlcNAc
In short: as §1

[11] = molecular target: Fuc(a1-3)[Gal(b1-4)]GlcNAc(b1-3)Gal(b1-3)[Fuc(a1-4)]GlcNAc
In short: as §1

[12] = molecular target: Gal(a1-3)Gal(b1-3)GlcNAc
In short: as §1

[13] = molecular target: Gal(a1-3)GalNAc
In short: as §1

[14] = molecular target: Gal(b1-3)GalNAc(a1-3)[Fuc(a1-2)]Gal(b1-4)Glc
In short: as §1

[15] = molecular target: Gal(b1-3)GalNAc(a1-3)[Fuc(a1-2)]Gal(b1-4)GlcNAc
In short: as §1

[16] = molecular target: Gal(b1-3)GlcNAc(b1-3)Gal(b1-4)[Fuc(a1-3)]GlcNAc
In short: as §1

[17] = molecular target: Gal(b1-3)GlcNAc(b1-6)GalNAc
In short: as §1

[18] = molecular target: Gal(b1-4)Glc6S
In short: as §1

[19] = molecular target: Gal(b1-4)GlcNAc(b1-2)Man(a1-6)[GlcNAc(b1-2)Man(a1-3)]Man(b1-4)GlcNAc(b1-4)GlcNAc
In short: as §1

[20] = molecular target: Gal(b1-4)GlcNAc(b1-2)[Gal(b1-4)GlcNAc(b1-4)]Man(a1-3)[GlcNAc(b1-4)][Gal(b1-4)GlcNAc(b1-2)Man(a1-6)]Man(b1-4)GlcNAc(b1-4)GlcNAc
In short: as §1

[21] = molecular target: Gal(b1-4)GlcNAc(b1-3)Gal(b1-4)GlcNAc(b1-2)Man(a1-3)[Gal(b1-4)GlcNAc(b1-3)Gal(b1-4)GlcNAc(b1-2)Man(a1-6)]Man(b1-4)GlcNAc(b1-4)GlcNAc
In short: as §1

[22] = molecular target: Gal(b1-4)GlcNAc(b1-3)Gal(b1-4)GlcNAc(b1-3)[Gal(b1-4)GlcNAc(b1-3)Gal(b1-4)GlcNAc(b1-6)]GalNAc
In short: as §1

[23] = molecular target: Gal(b1-4)GlcNAc6P
In short: as §1

[24] = molecular target: Gal3S(b1-3)GalNAc
In short: as §1

[25] = molecular target: Gal3S4S(b1-4)GlcNAc
In short: as §1

[26] = molecular target: GalNAc(a1-3)Gal
In short: as §1

[27] = molecular target: GalNAc(b1-3)GalNAc
In short: as §1

[28] = molecular target: GlcNAc(b1-2)Man(a1-3)[GlcNAc(b1-2)Man(a1-6)]Man(b1-4)GlcNAc(b1-4)GlcNAc
In short: as §1

[29] = molecular target: GlcNAc(b1-2)Man(a1-3)[GlcNAc(b1-4)][GlcNAc(b1-2)Man(a1-6)]Man(b1-4)GlcNAc(b1-4)GlcNAc
In short: as §1

[30] = molecular target: GlcNAc(b1-2)[GlcNAc(b1-4)]Man(a1-3)[GlcNAc(b1-4)][GlcNAc(b1-2)[GlcNAc(b1-6)]Man(a1-6)]Man(b1-4)GlcNAc(b1-4)[Fuc(a1-6)]GlcNAc
In short: as §1

[31] = molecular target: GlcNAc(b1-3)Gal(b1-4)GlcNAc(b1-3)Gal(b1-4)GlcNAc(b1-2)Man(a1-3)[GlcNAc(b1-3)Gal(b1-4)GlcNAc(b1-3)Gal(b1-4)GlcNAc(b1-2)Man(a1-6)]Man(b1-4)GlcNAc(b1-4)[Fuc(a1-6)]GlcNAc
In short: as §1

[32] = molecular target: GlcNAc(b1-3)Gal(b1-4)GlcNAc(b1-6)[GlcNAc(b1-3)Gal(b1-3)]GalNAc
In short: as §1

[33] = molecular target: GlcNAc(b1-4)GlcNAc(b1-4)GlcNAc
In short: as §1

[34] = molecular target: Kdn(a2-3)Gal(b1-3)GalNAc
In short: as §1

[35] = molecular target: Kdn(a2-6)Gal(b1-4)GlcNAc
In short: as §1

[36] = molecular target: Man(a1-2)Man(a1-3)[Man(a1-2)Man(a1-6)]Man(a1-6)[Man(a1-2)Man(a1-2)Man(a1-3)]Man(b1-4)GlcNAc(b1-4)GlcNAc
In short: as §1

[37] = molecular target: Man(a1-3)[Man(a1-6)]Man(a1-6)[Man(a1-2)Man(a1-3)]Man(b1-4)GlcNAc(b1-4)GlcNAc
In short: as §1

[38] = molecular target: Neu5Ac(a2-3)Gal(b1-4)GlcNAc(b1-3)Gal(b1-4)GlcNAc(b1-2)Man(a1-3)[Neu5Ac(a2-3)Gal(b1-4)GlcNAc(b1-3)Gal(b1-4)GlcNAc(b1-2)Man(a1-6)]Man(b1-4)GlcNAc(b1-4)GlcNAc
In short: as §1

[39] = molecular target: Neu5Ac(a2-3)Gal(b1-4)GlcNAc(b1-3)Gal(b1-4)GlcNAc(b1-3)Gal(b1-4)GlcNAc(b1-2)Man(a1-3)[Neu5Ac(a2-3)Gal(b1-4)GlcNAc(b1-3)Gal(b1-4)GlcNAc(b1-3)Gal(b1-4)GlcNAc(b1-2)Man(a1-6)]GalNAc
In short: as §1

[40] = molecular target: Neu5Ac(a2-3)Gal(b1-4)GlcNAc(b1-3)Gal(b1-4)GlcNAc(b1-3)[Neu5Ac(a2-3)Gal(b1-4)GlcNAc(b1-3)Gal(b1-4)GlcNAc(b1-6)]GalNAc
In short: as §1

[41] = molecular target: Neu5Ac(a2-3)GalNAc(b1-4)GlcNAc
In short: as §1

[42] = molecular target: Neu5Ac(a2-3)[GalNAc(b1-4)]Gal(b1-4)Glc
In short: as §1

[43] = molecular target: Neu5Ac(a2-3)[GalNAc(b1-4)]Gal(b1-4)GlcNAc(b1-3)GalNAc
In short: as §1

[44] = molecular target: Neu5Ac(a2-6)Gal(b1-4)GlcNAc(b1-3)Gal(b1-4)GlcNAc(b1-3)GalNAc
In short: as §1

[45] = molecular target: Neu5Ac(a2-6)Gal(b1-4)GlcNAc(b1-3)Gal(b1-4)GlcNAc(b1-3)[Neu5Ac(a2-6)Gal(b1-4)GlcNAc(b1-3)Gal(b1-4)GlcNAc(b1-6)]GalNAc
In short: as §1

[46] = molecular target: Neu5Ac(a2-6)Gal(b1-4)GlcNAc(b1-6)[Gal(b1-3)GlcNAc(b1-3)]Gal(b1-4)Glc
In short: as §1

[47] = molecular target: Neu5Ac(a2-6)GlcNAc(b1-4)GlcNAc
In short: as §1

[48] = molecular target: Neu5Ac(a2-8)Neu5Ac(a2-3)Gal(b1-4)Glc
In short: as §1

[49] = molecular target: Neu5Ac(a2-8)Neu5Ac(a2-8)Neu5Ac
In short: as §1

[50] = molecular target: Neu5Ac(b1-6)GalNAc
In short: as §1

B1: ABA (Agaricus bisporus), Q00022 (protein)
chain: MTYTISIRVYQTTPKGFFRPVERTNWKYANGGTWDEVRGEYVLTMGGSGTSGSLRFVSSDTDESFVATFGVHNYKRWCDIVTNLTNEQTALVINQEYYGVPIRDQARENQLTSYNVANAKGRRFAIEYTVTEGDNLKANLIIG
glycan array binding signal (z-score) [1]: -0.201 | glycan array binding signal (z-score) [2]: 0.475 | glycan array binding signal (z-score) [3]: -0.192 | glycan array binding signal (z-score) [4]: -0.172 | glycan array binding signal (z-score) [5]: -0.048 | glycan array binding signal (z-score) [6]: -0.157 | glycan array binding signal (z-score) [7]: -0.289 | glycan array binding signal (z-score) [8]: 0.231 | glycan array binding signal (z-score) [9]: -0.239 | glycan array binding signal (z-score) [10]: -0.155 | glycan array binding signal (z-score) [11]: -0.058 | glycan array binding signal (z-score) [12]: -0.192 | glycan array binding signal (z-score) [13]: -0.118 | glycan array binding signal (z-score) [14]: 3.56 | glycan array binding signal (z-score) [15]: 3.27 | glycan array binding signal (z-score) [16]: -0.245 | glycan array binding signal (z-score) [17]: -0.25 | glycan array binding signal (z-score) [18]: -0.203 | glycan array binding signal (z-score) [19]: 2.81 | glycan array binding signal (z-score) [20]: -0.25 | glycan array binding signal (z-score) [21]: 2.52 | glycan array binding signal (z-score) [22]: 1.8 | glycan array binding signal (z-score) [23]: -0.104 | glycan array binding signal (z-score) [24]: 2.46 | glycan array binding signal (z-score) [25]: -0.254 | glycan array binding signal (z-score) [26]: -0.234 | glycan array binding signal (z-score) [27]: 0.071 | glycan array binding signal (z-score) [28]: 5.72 | glycan array binding signal (z-score) [29]: 2.54 | glycan array binding signal (z-score) [30]: -0.287 | glycan array binding signal (z-score) [31]: 1.39 | glycan array binding signal (z-score) [32]: 2.74 | glycan array binding signal (z-score) [33]: -0.093 | glycan array binding signal (z-score) [34]: 0.099 | glycan array binding signal (z-score) [35]: -0.239 | glycan array binding signal (z-score) [36]: 0.46 | glycan array binding signal (z-score) [37]: 2.82 | glycan array binding signal (z-score) [38]: 2.72 | glycan array binding signal (z-score) [39]: 2.8 | glycan array binding signal (z-score) [40]: 0 | glycan array binding signal (z-score) [41]: -0.276 | glycan array binding signal (z-score) [42]: -0.249 | glycan array binding signal (z-score) [43]: 1.31 | glycan array binding signal (z-score) [44]: -0.201 | glycan array binding signal (z-score) [45]: 2.26 | glycan array binding signal (z-score) [46]: -0.255 | glycan array binding signal (z-score) [47]: -0.229 | glycan array binding signal (z-score) [48]: -0.267 | glycan array binding signal (z-score) [49]: -0.247 | glycan array binding signal (z-score) [50]: -0.191

From the supplement of paper PMC8728848
